# Cycloheximide cs – counter-screen hit for Shiga toxin inhibitors, cycloheximide | cell reporter, cycloheximide protein synthesis inhibition counterscreen | AID 2314 | 12% of 300,000 active | max response, %; in the data active = max response mostly above about 13%, no sharp cut-off; inactive = mostly below about 14%; also: read at 38.3 µM for the half of the compounds with a filed dose; 0% is about no effect
# Shiga inhibitor – Shiga toxin inhibition | Vero cells, Shiga toxin protein synthesis inhibition reporter | inhibition, % at 38.7 µM | 9.2% of 290,000 active; in the data active = inhibition mostly above about 28%, no sharp cut-off; inactive = mostly below about 43%; also: 0% is about no effect
# Marburg entry inh – blocks Marburg virus binding to or entry into cells | Marburg virus pseudotyped entry inhibition, cell reporter | Potency, µM (titrated, usually from 37.8 µM), without a hit: at the top dose activity change, negative = inhibition, actives largely listed as inhibitors | 1.8% of 300,000 active; calls by dose curve; tested in HEK293 cells; also: potency is read from the fitted curve at half-maximal effect; % is scaled to controls: 0 for no effect and ±100 for the full control effect
# Pf growth 96h – P. falciparum growth inhibition at 96 hours. AID 504834. P. falciparum luciferase reporter growth, 96 h. 6.9% of 320,000 active. Potency, µM (highest dose often 28.7 µM), without a hit: at the highest dose activity change, negative = inhibition, actives largely listed as inhibitors; also: potency is read from the fitted curve at half-maximal effect; % is scaled to controls: 0 for no effect and ±100 for the full control effect
#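 Cell-based qHTS: luciferase-tagged P. falciparum in erythrocytes (2% hematocrit, 0.05% parasitemia final) incubated with compounds for 96 hours, 37 C, 5% CO2; luciferase detection reagent then added and luminescence measured.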
# Lassa entry inh – blocks Lassa virus binding to or entry into cells; Lassa virus pseudotype entry inhibition, cell reporter; AID 540256; 1.2% of 300,000 active; Potency, µM (series often up to 37.9 µM), for the others: at the highest dose activity change, negative = inhibition, most hits filed as inhibitors; calls by dose curve; tested in HEK293 cells; also: potency is read from the fitted curve at half-maximal effect; % is scaled to controls: 0 for no effect and ±100 for the full control effect; nearly all actives have a fitted effect of over 50% in size
# Pf growth 48h – P. falciparum growth inhibition at 48 hours (one generation); P. falciparum luciferase growth in erythrocytes, 48 h; 5.9% of 310,000 active; Potency, µM (series often up to 28.7 µM), for the others: top-dose activity change, negative = inhibition, usual class: inhibitors; also: potency is read from the fitted curve at half-maximal effect; % is scaled to controls: 0 for no effect and ±100 for the full control effect
#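 Luminescence readout; reporter = integrated firefly luciferase in P. falciparum. RBC culture at 2% hematocrit, 0.1% parasitemia final, 37 C/5% CO2; decreased signal taken as growth inhibition.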
# Numbers without * were called inactive; i = inactive; ? = inconclusive; . = not tested or not shown; + = active, no number; [ ] = dose if it differs, or a comment. This is a sample that favours compounds with a hit; in the whole collection about 19% have one here. Unless noted, calls follow the shape of the dose curve; as a rule, active = well fitted inhibition curve with a large enough effect; inconclusive = small, poorly fitted or top-dose-only effect, or another doubt; inactive = no such curve, though single readings can be large or run the other way.
SMILES,Cycloheximide cs,Shiga inhibitor,Marburg entry inh,Pf growth 96h,Lassa entry inh,Pf growth 48h
O=C(NCCc1nc2ccccc2[nH]1)c1cc([N+](=O)[O-])cc([N+](=O)[O-])c1,-2,-4,-2%,?,13%,4.7µM*
O=C(O)CN1C(c2ccccc2)=Nc2ccc(Br)cc2C1c1ccccc1 (stereo not given),-1,16,0%[46.1 µM],0%,4%,-27%
CC1=C/C(=C\C=C(C#N)C#N)N(C)c2ccccc21,-2,-11,6%[46.1 µM],4%,0%[46.1 µM],18%
COc1cccc(-c2cc(C(=O)NCc3ccccc3)no2)c1,.,.,28%[46.1 µM],.,?,.
CC1CC(C)CN(c2oc(-c3ccco3)nc2C#N)C1 (stereo not given),13*,31,0%,?,-4%,-29%
Cc1cccc(OCC(=O)Nc2ccc3c(c2)nc(CN2CCCCC2)n3C)c1,29*,53,?,-8%,?,-14%
COP(=O)(OC)c1ccc(NCc2cc(O)ccc2O)cc1,.,.,4.5µM*,.,-23%,.
Cc1cc(C(=O)CN2C(=O)NC3(CCCCC3)C2=O)c(C)n1Cc1ccc2c(c1)OCO2,27*,96*,26%,0%,1%,?
CN(CC(=O)NCc1ccccc1F)S(=O)(=O)c1ccc(Cl)cc1,6,-3,.,-1%,.,7%
CCOC(=O)c1cc(-c2ccccc2)n(CC(=O)NC(C)(C)C)c1C,4,-9,.,?,.,-3%
Cc1c(NC(=O)/C(C#N)=C/c2cccs2)c(=O)n(-c2ccccc2)n1C,-1,-3,-6%,?,-15%,-11%
O=C(c1cc(-c2ccc(Cl)cc2)on1)N1CCOCC1,29*,111*,?,2%,9.2µM*,153%
O=C(Cc1cccs1)Nc1ccc(-c2nnn(CC(=O)N3CCOCC3)n2)cc1,9,24,5%,0%,7%,8%
O=C(OCC1COc2ccccc2O1)c1ccccc1F (stereo not given),19*,25,-4%,-19%,1%,.
Cc1cccc2sc(N(CCCN(C)C)C(=O)c3ccc(S(=O)(=O)N4CCc5ccccc5C4)cc3)nc12,18,15,?,?,?,9.3µM*
COc1ccc(C)cc1N(CC(=O)Nc1cccnc1)S(=O)(=O)c1ccccc1,-3,-11,-12%[46.1 µM],22%,-14%,?
CC(C(=O)Nc1ncc([N+](=O)[O-])s1)N1C(=O)c2ccccc2S1(=O)=O (stereo not given),.,.,13%,10%,16%,3%
S=C(c1ccc(-c2cc(Cl)ccc2Cl)o1)N1CCOCC1,2,-4,?,50%,-21%,?
Cc1cc(SCC(=O)Nc2cccc(S(=O)(=O)NC3=NCCCCC3)c2)c(C)cc1Br,-6,-1,?,-35%,?,-14%
CC(=O)NC(Cc1ccc(C)cc1)C(=O)NC1CCN(S(=O)(=O)c2ccccc2)CC1 (stereo not given),-4,23,22%[46.1 µM],3%,-21%[46.1 µM],5%
Cc1cccc(/C=C2\Oc3cc(OS(C)(=O)=O)ccc3C2=O)c1,26*,36,?,-27%,-26%,16%
CCc1nnc(NS(=O)(=O)c2ccc(N/C=C\C(=O)c3ccc4ccccc4c3)cc2)s1,24*,3,-23%,?,?,-7%
Cc1cc(C)n(C(C)CC(=O)Nc2ccc3c(c2)OCO3)n1 (stereo not given),24*,10,.,103%,.,28%
COc1ccc(CCNC(=O)C(=O)c2c[nH]c3ccccc23)cc1OC,9,11,.,?,.,7%
Cc1cccc(-n2c(O)c(C=NC3CCS(=O)(=O)C3)c3ccccc3c2=O)c1 (stereo not given),-1,-17,2%,-13%,-2%,-11%
SMILES,Cycloheximide cs,Shiga inhibitor,Marburg entry inh,Pf growth 96h,Lassa entry inh,Pf growth 48h
COc1ccc(CCN2CN(S(=O)(=O)c3ccc(OC)cc3)c3nc4ccccc4nc32)cc1,27*,39*,11%,?,-1%,?
O=C(Nc1ccccc1)c1ccc(OC(=O)c2ccccc2)cc1,-1,13,3%,?,17%,35%
COC(=O)c1cccc(NC(=O)c2cccnc2C(=O)O)c1C,29*,59*,?,19%,0%,18%
O=C1CC(C(=O)Nc2ccc(F)cc2)n2cnnc2N1 (stereo not given),1,-8,4%[46.1 µM],-26%,-10%,-34%[5.75 µM]
Cc1cnc(C(=O)OCC(=O)Nc2sc3c(c2C(N)=O)CCCC3)cn1,.,.,9%,9%,-7%,-3%
COc1ccc2nc(SCC(=O)NC3CCCCC3)[nH]c2c1,-1,48,?,5%,?,0%
CC(C)(C)c1ccc(C(=O)NNC(=O)C(=O)N2CCCCC2)cc1,17*,39*,27%,12%,-19%[14.3 µM],-9%
CCC(C)(C)n1nnnc1C(c1cc2ccc(OC)cc2[nH]c1=O)N1CCc2ccccc2C1 (stereo not given),-3,-9,-22%,.,-12%,?
O=C(NCCc1ccccc1)c1noc2c1CCCCC2,35*,96*,?,53%,?,97%
CC(=O)c1sc(N/N=C\c2ccc(N(C)C)cc2)nc1C,31*,.,.,?,.,113%
O=C(Nc1ccc(N2CCN(C(=O)c3ccc(Cl)cc3)CC2)cc1)c1cccs1,0,-2,.,-29%,.,?
CCOc1ccc(C(=O)NCc2ccccc2OC)cc1,11,+,28%,6%,?,0%
COc1ccc(C(NC(=O)c2ccc(-c3ccccc3)cc2)c2ccccc2)cc1 (stereo not given),-3,-4,-16%,?,?,3%
O=C(CCCCC(=O)Nc1ccccc1)Nc1ccccc1,-2,.,.,-1%,.,9%
COc1ccc(-c2n[nH]c(C(F)(F)F)c2-c2cc3ccccc3o2)c(O)c1,-3,-11,?,16%,?,2.1µM*
O=C(Nc1cccc(Cl)c1)c1cnc[nH]1,55*,75*,?,8%,?,111%
COc1cc(NC(=O)C2CC2)c(OC)cc1NC(=O)c1ccco1,-4,-3,12%[46.1 µM],?,-24%[46.1 µM],-5%
Fc1ccccc1SCc1nnc(-c2ccccc2Br)o1,53*,141*,5µM*,i,?,i
Cc1cc(C)c(C(=O)CSc2nnc(N)s2)cc1C,26*,21,.,57%,.,39%
Cc1cccc(C(=O)NCC(=O)OCC(=O)c2cc(C)n(CC3CCCO3)c2C)c1 (stereo not given),48*,89*,-1%[46.1 µM],110%,?,287%
COc1cccc(N2CCc3c(C)nc4ccc(Cl)cc4c32)c1,-4,-11,11µM*,12µM*,?,13µM*
O=C(Nc1cccc(-c2nc3ccccc3[nH]2)c1)c1ccccc1F,.,.,.,.,-1%[46.1 µM],.
CCOc1ccc(-c2nc3n(c(=O)c2C#N)CCCS3)cc1,2,1,?,-6%,7.1µM*,5%
COc1ccc2c(c1)C=C(C(=O)NCc1ccc(Cl)cc1)CO2,10,-12,-18%,22%,-8%,11%
CCCN(CCC)C(=O)CC(c1ccccc1)C1CCOC(C)(C)C1 (stereo not given),-1,10,.,-32%,.,?
Cc1ccc(C)c(NC(=O)CN(C)C(=O)c2cc3ccccc3o2)c1,15,51,?,3.3µM*,-3%,2.3µM*
CC1Nc2ncnc(N3CCN(c4ccccc4)CC3)c2N(Cc2ccc(Cl)cc2)C1=O (stereo not given),.,.,.,13µM*,.,8.3µM*
Fc1ccccc1CNc1ccc(Cl)cc1,28*,50*,?,3%,9%,?

# Compound activity: PubChem BioAssay, National Center for Advancing Translational Sciences (NCATS)
